Assay results taken from ChEMBL document CHEMBL1961873, “Compounds: GSK PKIS; Assays: Nanosyn kinase panel” (2012).
Where “and” joins values, the source holds several entries; their conditions need not be identical. Equal entries are not always repeated.

Legend:
[1] = target: Serine/threonine-protein kinase MARK2 (Homo sapiens) (UniProt Q7KZI7); settings: at 1 µM
[2] = target: PAS domain-containing serine/threonine-protein kinase (Homo sapiens) (UniProt Q96RG2); settings: at 0.1 µM
[3] = target: PAS domain-containing serine/threonine-protein kinase (Homo sapiens) (UniProt Q96RG2); settings: at 1 µM
[4] = target: Phosphorylase b kinase gamma catalytic chain, skeletal muscle/heart isoform (Homo sapiens) (UniProt Q16816); settings: at 0.1 µM
Sequence of Phosphorylase b kinase gamma catalytic chain, skeletal muscle/heart isoform (Homo sapiens) (Q16816 whole entry, looked up, canonical isoform): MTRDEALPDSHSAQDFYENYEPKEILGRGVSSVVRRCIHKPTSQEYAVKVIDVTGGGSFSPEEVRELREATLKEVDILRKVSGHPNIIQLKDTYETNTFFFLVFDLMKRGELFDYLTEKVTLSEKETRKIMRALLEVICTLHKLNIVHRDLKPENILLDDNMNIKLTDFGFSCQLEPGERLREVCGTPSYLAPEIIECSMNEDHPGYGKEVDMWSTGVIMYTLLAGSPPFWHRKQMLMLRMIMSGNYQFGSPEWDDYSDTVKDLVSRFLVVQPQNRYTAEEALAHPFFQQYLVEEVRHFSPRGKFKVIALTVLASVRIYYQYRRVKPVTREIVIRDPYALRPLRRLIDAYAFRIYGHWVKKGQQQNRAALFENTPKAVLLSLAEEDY

[5] = target: Phosphorylase b kinase gamma catalytic chain, skeletal muscle/heart isoform (Homo sapiens) (UniProt Q16816); settings: at 1 µM
[6] = target: T1, Phosphorylase b kinase gamma catalytic chain, liver/testis isoform (Homo sapiens) (UniProt P15735); settings: at 0.1 µM
T1 sequence (whole entry): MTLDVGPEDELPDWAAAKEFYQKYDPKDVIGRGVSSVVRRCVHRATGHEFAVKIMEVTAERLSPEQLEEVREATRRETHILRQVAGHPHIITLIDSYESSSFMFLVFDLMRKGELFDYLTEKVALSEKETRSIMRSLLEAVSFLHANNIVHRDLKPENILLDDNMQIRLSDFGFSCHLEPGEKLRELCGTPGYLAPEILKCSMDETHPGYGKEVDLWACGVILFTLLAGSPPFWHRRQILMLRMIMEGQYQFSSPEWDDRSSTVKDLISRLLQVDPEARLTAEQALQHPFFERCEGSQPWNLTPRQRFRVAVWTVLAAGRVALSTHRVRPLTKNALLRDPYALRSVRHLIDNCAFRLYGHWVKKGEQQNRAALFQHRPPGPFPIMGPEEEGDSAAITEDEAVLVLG

[7] = target: T1, Phosphorylase b kinase gamma catalytic chain, liver/testis isoform (Homo sapiens); settings: at 1 µM
[8] = target: Serine/threonine-protein kinase pim-1 (Homo sapiens) (UniProt P11309); settings: at 0.1 µM
Sequence of Serine/threonine-protein kinase pim-1 (Homo sapiens) (P11309 whole entry, looked up): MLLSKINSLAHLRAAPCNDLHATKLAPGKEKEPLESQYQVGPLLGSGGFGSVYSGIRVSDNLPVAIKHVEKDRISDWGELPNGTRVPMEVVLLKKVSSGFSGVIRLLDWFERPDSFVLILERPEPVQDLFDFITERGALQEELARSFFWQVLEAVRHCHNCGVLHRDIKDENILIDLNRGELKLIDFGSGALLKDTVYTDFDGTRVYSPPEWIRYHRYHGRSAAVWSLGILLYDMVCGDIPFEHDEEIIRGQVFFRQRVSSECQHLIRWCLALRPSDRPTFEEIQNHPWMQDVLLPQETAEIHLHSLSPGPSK

[9] = target: Serine/threonine-protein kinase pim-1 (Homo sapiens) (UniProt P11309); settings: at 1 µM
[10] = target: Serine/threonine-protein kinase pim-2 (Homo sapiens) (UniProt Q9P1W9); settings: at 0.1 µM;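 also: reported value is the mean percent inhibition of PIM2, measured in the GSK PKIS kinase inhibitor set screen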
Sequence of Serine/threonine-protein kinase pim-2 (Homo sapiens) (Q9P1W9 whole entry, looked up): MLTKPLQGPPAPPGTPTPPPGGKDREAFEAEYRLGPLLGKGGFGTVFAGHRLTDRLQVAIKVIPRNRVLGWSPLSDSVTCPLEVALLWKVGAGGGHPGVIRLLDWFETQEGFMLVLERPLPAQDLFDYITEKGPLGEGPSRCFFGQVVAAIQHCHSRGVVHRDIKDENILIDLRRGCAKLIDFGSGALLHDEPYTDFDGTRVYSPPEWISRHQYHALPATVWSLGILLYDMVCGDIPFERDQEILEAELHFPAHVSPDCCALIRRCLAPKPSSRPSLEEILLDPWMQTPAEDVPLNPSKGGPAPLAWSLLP

Sequence of Serine/threonine-protein kinase MARK2 (Homo sapiens) (Q7KZI7 whole entry, the tested form may be a part): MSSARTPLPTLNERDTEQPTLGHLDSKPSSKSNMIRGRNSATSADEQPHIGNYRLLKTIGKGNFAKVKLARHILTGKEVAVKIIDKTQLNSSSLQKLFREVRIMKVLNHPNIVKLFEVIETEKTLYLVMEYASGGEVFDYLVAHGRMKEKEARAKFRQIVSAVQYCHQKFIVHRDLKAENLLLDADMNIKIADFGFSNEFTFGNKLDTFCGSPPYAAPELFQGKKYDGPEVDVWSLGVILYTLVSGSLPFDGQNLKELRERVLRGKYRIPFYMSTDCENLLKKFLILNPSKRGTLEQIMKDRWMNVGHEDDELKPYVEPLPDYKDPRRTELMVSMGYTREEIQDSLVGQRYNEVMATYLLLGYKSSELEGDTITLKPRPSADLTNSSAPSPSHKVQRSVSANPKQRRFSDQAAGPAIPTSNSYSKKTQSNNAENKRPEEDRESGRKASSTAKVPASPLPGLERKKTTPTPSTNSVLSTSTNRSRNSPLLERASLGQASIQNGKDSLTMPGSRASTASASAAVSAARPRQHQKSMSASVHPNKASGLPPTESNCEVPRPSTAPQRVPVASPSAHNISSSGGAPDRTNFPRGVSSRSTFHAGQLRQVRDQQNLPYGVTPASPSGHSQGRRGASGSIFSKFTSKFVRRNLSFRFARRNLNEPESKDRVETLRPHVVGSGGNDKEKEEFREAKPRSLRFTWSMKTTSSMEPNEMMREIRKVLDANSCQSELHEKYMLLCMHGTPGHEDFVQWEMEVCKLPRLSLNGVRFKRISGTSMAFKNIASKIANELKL
Sequence of PAS domain-containing serine/threonine-protein kinase (Homo sapiens) (Q96RG2 whole entry, the tested form may be a part, canonical isoform): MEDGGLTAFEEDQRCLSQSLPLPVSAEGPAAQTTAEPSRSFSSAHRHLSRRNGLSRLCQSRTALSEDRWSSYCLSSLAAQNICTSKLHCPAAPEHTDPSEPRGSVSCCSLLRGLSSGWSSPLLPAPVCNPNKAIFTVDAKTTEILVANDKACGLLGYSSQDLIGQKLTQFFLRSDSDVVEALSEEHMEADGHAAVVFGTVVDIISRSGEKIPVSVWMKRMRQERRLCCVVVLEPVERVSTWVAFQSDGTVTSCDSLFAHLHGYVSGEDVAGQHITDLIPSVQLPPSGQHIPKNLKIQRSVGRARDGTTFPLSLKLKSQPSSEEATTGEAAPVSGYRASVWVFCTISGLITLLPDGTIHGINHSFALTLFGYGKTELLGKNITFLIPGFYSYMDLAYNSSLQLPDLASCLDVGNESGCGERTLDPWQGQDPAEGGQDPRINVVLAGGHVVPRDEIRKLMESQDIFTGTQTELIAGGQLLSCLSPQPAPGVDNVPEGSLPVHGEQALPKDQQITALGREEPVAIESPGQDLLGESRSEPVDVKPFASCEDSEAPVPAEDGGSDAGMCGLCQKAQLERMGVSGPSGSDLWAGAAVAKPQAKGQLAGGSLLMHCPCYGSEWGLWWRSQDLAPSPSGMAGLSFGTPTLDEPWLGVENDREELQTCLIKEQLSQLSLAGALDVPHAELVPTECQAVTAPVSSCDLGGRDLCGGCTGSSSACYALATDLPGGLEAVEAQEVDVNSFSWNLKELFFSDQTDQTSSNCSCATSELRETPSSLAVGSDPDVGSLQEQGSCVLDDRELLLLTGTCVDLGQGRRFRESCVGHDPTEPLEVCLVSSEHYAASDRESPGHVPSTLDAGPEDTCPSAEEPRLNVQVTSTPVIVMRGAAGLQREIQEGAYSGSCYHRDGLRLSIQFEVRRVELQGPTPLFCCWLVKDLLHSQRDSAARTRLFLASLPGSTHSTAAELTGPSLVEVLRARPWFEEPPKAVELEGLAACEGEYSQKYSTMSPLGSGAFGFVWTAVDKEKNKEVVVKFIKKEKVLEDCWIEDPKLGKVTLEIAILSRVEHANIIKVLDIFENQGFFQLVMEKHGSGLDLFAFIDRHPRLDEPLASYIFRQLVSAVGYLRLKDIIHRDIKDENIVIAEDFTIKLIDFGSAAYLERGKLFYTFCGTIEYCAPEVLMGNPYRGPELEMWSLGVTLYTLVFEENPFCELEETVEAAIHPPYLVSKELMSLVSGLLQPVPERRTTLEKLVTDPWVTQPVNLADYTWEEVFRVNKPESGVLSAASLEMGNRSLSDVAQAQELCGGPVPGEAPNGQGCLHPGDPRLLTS

SMILES	inhibition [1]	inhibition [2]	inhibition [3]	inhibition [4]	inhibition [5]	inhibition [6]	inhibition [7]	inhibition [8]	inhibition [9]	inhibition [10]
NS(=O)(=O)c1ccc(N/N=C2\C(=O)Nc3cccc(CCc4ccncc4)c32)cc1	4.73%	1.68%	1%	4.94%	11.7%	0.33%	-0.92%	0.54%	1.13%	0.11%
O=C(O[C@H]1CN[C@H](C#Cc2cc3ncnc(Nc4ccc5c(cnn5Cc5ccccc5)c4)c3s2)C1)N1CCOCC1	1.58%	1.66%	0.95%	2.11%	6.5%	-0.83%	-1.47%	-1.14%	-0.83%	-0.43%
NS(=O)(=O)c1ccc(N/N=C2\C(=O)Nc3ccc(C(=O)NCc4ccncc4)cc32)cc1	21.3%	0.76%	2.6%	5.19%	28.9%	4.99%	11.4%	1.75%	7.29%	0.12%
FC(F)(F)CNc1nccc(-c2cnn3ncccc23)n1	2.13%	1.06%	0.79%	3.02%	6.43%	3.98%	4.36%	0.08%	3.03%	-0.09%
Nc1nccc(-c2c(-c3ccc(F)cc3)ncn2C2CCNCC2)n1	1.75% and 0.35%	-0.64% and -0.39%	-0.63% and -0.93%	-0.27% and 1.11%	2.04% and 1.58%	-6.47% and 0.35%	-6.27% and -1.71%	0.29% and -0.7%	7.06% and -0.6%	-0.19% and 0.2%
Cc1nnc(-c2cccc(-c3ccc(C(=O)NCC4CC4)cc3)c2)o1	1.69%	0.89%	0.76%	3.57%	5.91%	7.39%	7.38%	-0.37%	1.97%	0.91%
COc1cc(N2CCN(C(C)C)CC2)ccc1Nc1nc(Nc2cccc(F)c2C(=O)O)c2cc[nH]c2n1	3.36%	0.65%	0.52%	8.07%	39.8%	6.18%	19.9%	-0.13%	1.42%	0.01%
COc1ccccc1-c1cc(/C=C2\C(=O)Nc3ncc(Br)cc32)cc(Br)c1O	2.22%	-1.52%	-3.29%	3.58%	7.04%	4.87%	3.85%	0.14%	3.18%	0.1%
Fc1ccc(Nc2nccc(-c3c(-c4ccc(C(F)(F)F)cc4)nn4ncccc34)n2)cc1F	2.64%	0.46%	-1.14%	-0.56%	1.84%	3.81%	0.35%	1.07%	0.89%	0.92%
O=C(Nc1n[nH]c2nnc(-c3cccnc3)cc12)C1CC1	1.5%	1.31%	0.02%	0.1%	-0.03%	-1.23%	-1.9%	26.1%	74.5%	4.25%
CS(=O)(=O)CCNCc1ccc(-c2ccc3ncnc(Nc4ccc(OCc5cccc(C(F)(F)F)c5)cc4)c3c2)o1	5.07%	-1.03%	-1.02%	2.44%	4.94%	5.95%	4.97%	1.96%	3.18%	-0.68%
COc1cccc(-n2ncc3c(N/N=C/c4ccc(C(=O)NCCN(C)C)cc4)ncnc32)c1	11.9%	0.59%	-0.48%	5.75%	30.5%	3.32%	7.38%	1.53%	8.23%	0.17%
Nc1nonc1-c1nc2cnccc2n1C1CC1	17.9% and 14.9%	0.62% and -0.65%	1.08% and 0.92%	5% and 3.93%	7.51% and 3.48%	4.1% and 2.66%	1.15% and 2.16%	12.4% and 13.8%	56.3% and 59.1%	1.57% and -2.36%
COc1cc(Nc2ncc(-c3ccccc3)o2)cc(OC)c1	2.52%	-1.02%	-0.79%	5.83%	14.1%	4.54%	5.45%	1.14%	1.63%	0.58%
COC(=O)Nc1nc2ccc(Oc3ccc(NC(=O)Nc4cc(C(F)(F)F)ccc4F)cc3)cc2s1	-0.26%	-0.29%	-0.57%	-9.77%	1.81%	-0.83%	-1.17%	0.9%	1.19%	-0.21%
COC(=O)Nc1nc2cc(Oc3ccc(NC(=O)Nc4ccccc4)cc3)ccc2[nH]1	-0.9%	0.34%	1.02%	4.15%	5.64%	4.43%	6.25%	-0.24%	0.02%	0.15%

SMILES	inhibition [1]	inhibition [2]	inhibition [3]	inhibition [4]	inhibition [5]	inhibition [6]	inhibition [7]	inhibition [8]	inhibition [9]	inhibition [10]
c1ccc(-c2n[nH]cc2-c2ccnc(-c3ccc(OCCn4ccnc4)cc3)c2)nc1	-0.66%	-0.73%	-0.48%	2.85%	6.86%	-0.35%	3.4%	0.32%	0.45%	0.56%
CCCNc1cccc(-n2ncc3c(N/N=C/c4ccncc4)ncnc32)c1	4.97%	1.18%	3.05%	2.76%	19.5%	2.56%	7.69%	0.64%	1.01%	1.23%
COc1c(C(N)=O)cc(-c2ccc(Cl)cc2)cc1-c1ccc(S(N)(=O)=O)cc1	1.57%	-2.39%	-1.49%	0.45%	3.12%	3.72%	5.17%	1.83%	2.23%	-0.64%
O=C1Nc2ccccc2/C1=C1\CCc2cc(O)ccc21	24%	0.2%	-1.25%	9.05%	40.6%	6.64%	9.59%	2.37%	10.2%	-0.2%
CN1CCN(Cc2ccc(-c3cc4ncnc(Nc5ccc(OCc6cccc(F)c6)c(Cl)c5)c4s3)o2)CC1	2.8% and -1.69%	1.09% and -0.73%	0.63% and 0.18%	4.48%	6.3% and 12.4%	3.47% and 7.21%	2.85% and 9.87%	-0.54% and 0.21%	1.02% and 0.98%	-0.52% and 0.67%
NC(=O)c1ccc2c(-c3ccnc(NCCCO)n3)c(-c3ccc(F)cc3)nn2c1	1.98%	0.06%	-1.12%	6.92%	7.38%	5.28%	2.16%	1.1%	0.82%	-0.18%
Nc1ncnc2occ(-c3ccc(NC(=O)Nc4cc(C(F)(F)F)ccc4F)cc3)c12	2.65% and 0.89%	0.79% and 0.18%	0.2% and -0.5%	0.08% and -0.25%	4.52% and 6.47%	2.69% and -2.51%	-1.12% and -5.1%	0.97% and 0.53%	1.19% and 2.46%	0.22% and 0.7%
CCOc1ccc2c(-c3ccnc(Nc4cc(OC)cc(C(F)(F)F)c4)n3)cnn2n1	1.23%	0%	0.64%	1.57%	0.94%	0.61%	0.99%	0.51%	-0.17%	-0.46%
CCn1c(-c2nonc2N)nc2cncc(C(=O)NCCNC)c21	14%	0.06%	3.5%	4.55%	7.35%	5.01%	6.69%	46.4%	87%	1.81%
CS(=O)(=O)CCNCc1ccc(-c2ccc3ncnc(Nc4ccc(OCc5ccccc5)cc4)c3c2)o1	1.67%	0.96%	0.95%	4.83%	4.75%	4.78%	4.2%	1.47%	1.03%	0.19%
CC1=C(C(=O)Nc2ccc3[nH]ncc3c2)C(c2ccc(F)cc2)N=C(c2ccc(C(F)(F)F)nc2)N1 (stereo not given)	2.79%	-0.13%	-0.98%	0.36%	1.77%	1.74%	-0.23%	0.3%	-0.09%	0.44%
CN1CCC(C(=O)Nc2n[nH]c3nc(-c4ccc(O)cc4)c(Br)cc23)CC1	2.87% and -0.48%	0.12% and 1.36%	1.4% and -0.48%	7.58% and -0.16%	16.1% and 3.32%	4.67% and 1.73%	9.01% and 2.52%	5.3% and 6.07%	34.8% and 33.4%	-0.97% and 1.73%
Cc1ccc(-c2cc3c(NC(=O)C4CC4)ncnc3o2)cc1	3.45%	0.53%	0.26%	3.62%	9.89%	4.46%	1.83%	0.73%	1.91%	0.35%
Cc1cc(O)cc(C)c1/C=C/c1cncc(C(=O)OC(C)(C)C)c1	1.18%	-0.08%	0.02%	3.95%	-7.1%	3.11%	1.25%	0.18%	0.23%	0.32%
CN(C)CCNC(=O)Nc1ccc(N(C)c2ccnc(Nc3ccc(CS(C)(=O)=O)cc3)n2)cc1	7.11%	1.26%	-0.25%	2.14%	4.59%	4.64%	1.59%	1.06%	1.39%	0.27%
